Data from the supplement of paper PMC13380429.

Tested on: Vero E6 infected with SARS-CoV-2
Test: inhibition of SARS-CoV-2 cytopathic effect; higher = more antiviral protection, active = above 15
Settings: 48 h

Measured: inhibition of SARS-CoV-2 cytopathic effect

CCOCCn1c(N2CCCN(C)CC2)nc2ccccc21 [emedastine]
inactive: 1 nM -2.21% | 8.33 nM 0.36% | 100 nM -2.49% | 833.33 nM 1.46% | 10000 nM -0.01%

C[Se]C[C@H](N)C(=O)O [Se-methylselenocysteine]
inactive: 1 nM 2.05% | 8.33 nM 1.18% | 100 nM 0.23% | 833.33 nM 0.93% | 10000 nM 1.8%

CC(C)(C)c1ccc(C(=O)Nc2cn3cc(-n4ccnc4)ccc3n2)cc1
inactive: 1 nM 2.98% | 8.33 nM 0.55% | 100 nM 2.27% | 833.33 nM 2.13% | 10000 nM -0.45%

CCOC(=O)c1c(C)n(C)c2ccc(O)cc12 [mecarbinate]
inactive: 1 nM -0.79% | 8.33 nM -1.26% | 100 nM -2.84% | 833.33 nM -2.4% | 10000 nM -2.61%

CC(C)CN(C[C@@H](O)[C@H](Cc1ccccc1)NC(=O)O[C@H]1CCOC1)S(=O)(=O)c1ccc(N)cc1 [amprenavir]
inactive: 1 nM -0.22% | 8.33 nM 1.43% | 100 nM -0.29% | 833.33 nM -1.76% | 10000 nM -0.72%

CC/C(=C(/c1ccc(/C=C/C(=O)O)cc1)c1ccc2[nH]ncc2c1)c1ccc(F)cc1Cl
inactive: 1 nM 4.17% | 8.33 nM -1.18% | 100 nM -1.84% | 833.33 nM 0.21% | 10000 nM -0.85%

CC(C)(C)NC[C@H](O)COc1nsnc1N1CCOCC1 [timolol]
inactive: 1 nM -1.77% | 8.33 nM 0.61% | 100 nM -1.85% | 833.33 nM 3.77% | 10000 nM 0.96%

CC(C)(C)NCC(O)c1ccccc1Cl (stereo not given) [tulobuterol]
inactive: 1 nM 2.01% | 8.33 nM 1.33% | 100 nM -0.63% | 833.33 nM -10.6% | 10000 nM 2%

COc1cc(Br)c(S(=O)(=O)Nc2ccc(C(F)(F)F)c(O[C@@H]3CCN(C)C3)c2)cc1OC
inactive: 1 nM 1.05% | 8.33 nM 2.6% | 100 nM -1.36% | 833.33 nM -0.46% | 10000 nM -2.24%

N#Cc1ccc(N(Cc2ccc(Br)cc2)n2cnnc2)cc1
inactive: 1 nM 1.03% | 8.33 nM -0.63% | 100 nM 3.36% | 833.33 nM 2.99% | 10000 nM -2.52%

NC(=O)CN1CC(c2ccccc2)CC1=O (stereo not given) [phenylpiracetam]
inactive: 1 nM 1.63% | 8.33 nM -10.6% | 100 nM 2.27% | 833.33 nM 1.14% | 10000 nM -0.44%

Nc1ccc2cc3ccc(N)cc3nc2c1 [proflavine-hemisulfate]
inactive: 1 nM -1.46% | 8.33 nM -2.57% | 100 nM -0.42% | 833.33 nM 1.94% | 10000 nM -8.75%

Nc1nc(NC2CC2)cc(-c2cccc(Cl)c2Cl)n1
inactive: 1 nM 0.66% | 8.33 nM -1.17% | 100 nM -1.96% | 833.33 nM -0.45% | 10000 nM -1.5%

CC(=O)N1CCN(C)CC1 [1-acetyl-4-methylpiperazine]
inactive: 1 nM 4.74% | 8.33 nM 3.75% | 100 nM 3.95% | 833.33 nM 4.36% | 10000 nM -0.21%

NC(=O)c1ccccc1O [salicylamide]
inactive: 1 nM -0.95% | 8.33 nM 2.62% | 100 nM 5.65% | 833.33 nM 3.83% | 10000 nM 0.13%

Cc1ncc(CSSCc2cnc(C)c(O)c2CO)c(CO)c1O [pyritinol]
inactive: 1 nM -0.56% | 8.33 nM 1.16% | 100 nM 2.92% | 833.33 nM 1.42% | 10000 nM 0.94%

O=c1[nH]c2ccc(Cl)cc2c(N[C@@H]2CN3CCC2CC3)c1-c1nc2ccccc2[nH]1
inactive: 1 nM 0.01% | 8.33 nM 0.79% | 100 nM -0.9% | 833.33 nM -5.44% | 10000 nM -15.4%

Cc1ccc(S(=O)(=O)OCC(=O)Nc2ccc(C(=O)O)c(O)c2)cc1 [STAT3-inhibitor-VI]
inactive: 1 nM -0.14% | 8.33 nM -0.23% | 100 nM 0.11% | 833.33 nM -1.76% | 10000 nM 1.39%

Cc1ccccc1/N=N/c1ccc(NC(=O)c2ccnn2C)c(C)c1
inactive: 1 nM -1.46% | 8.33 nM 0.89% | 100 nM 1.16% | 833.33 nM 2.03% | 10000 nM 0.48%

N[C@H](C(=O)O)c1ccc(O)c(C(=O)O)c1 [3-carboxy-4-hydroxyphenylglycine-(S)]
inactive: 1 nM -1.22% | 8.33 nM 0.105% | 100 nM -0.545% | 833.33 nM -1.18% | 10000 nM 0.39%
